Test results as given in PubChem BioAssay (NCATS).
Results filed as inconclusive are left out. Activity calls are given as the source filed them. Calls come from the whole dose curve; as a rule, active = well fitted cell-killing curve with a large enough effect; inconclusive = small, poorly fitted or top-dose-only effect, or effect the other way; inactive = no such curve, though single readings can be large or run the other way.

Assay: Quantitative High-Throughput drug screen in 47 multiple myeloma cell lines against the NCATS MIPE library collection: Delta47_JCRB cell viability assay (AID 1918925; note: nearly all actives have a fitted effect of over 45% in size)
Conditions: Delta47 myeloma viability, CellTiter-Glo ATP, 48 h; series mostly up to 45.8 µM; viability (% of DMSO): at the top concentration
Text: PI: Beverly A. Mock Ph.D.
Laboratory of Cancer Biology and Genetics,
Center for Cancer Research, National Cancer Institute,
National Institute of Health, Bethesda, Maryland
Drug resistance and disease progression are common in multiple myeloma (MM) patients, underscoring the need for new therapeutic combinations. […] We hypothesized that effective combinations would reduce MYC expression and enhance p16 activity. […] These preclinical data identify potentially useful drug combinations for evaluation in drug-resistant MM and reveal potential mechanisms of combined drug sensitivity.
Described herein is the primary MIPE qHTS used to cherrypick compounds. Validated compounds were then further tested for potential synergistic activiy.
[1] Peat TJ, Gaikwad SM, Dubois W, Gyabaah-Kessie N, Zhang S, Gorjifard S, Phyo Z, Andres M, Hughitt VK, Simpson RM, Miller MA, Girvin AT, Taylor A, Williams D, D'Antonio N, Zhang Y, Rajagopalan A, Flietner E, Wilson K, Zhang X, Shinn P, Klumpp-Thomas C, McKnight C, Itkin Z, Chen L, Kazandijian D, Zhang J, Michalowski AM, Simmons JK, Keats J, Thomas CJ, Mock BA. Drug combinations identified by high-throughput screening promote cell cycle transition and upregulate Smad pathways in myeloma. Cancer Lett. 2023 Aug 1;568:216284. doi: 10.1016/j.canlet.2023.216284. Epub 2023 Jun 24. PMID: 37356470; PMCID: PMC10408729.
SEQUENCE No. (e.g., 1, 2, 3, etc.); […] (e.g., Cells, Incubation, Reagent, etc.); VALUE and DESCRIPTION.
1; Cells; 5 uL; white, solid bottom 1536-well Greiner assay plate.
2; Compounds; 23 nL; Kalypsis pin tool (Wako USA) equipped with a 1536-well pin head to transfer to the assay plates.
3; Incubation; 48 hours; 37C incubation.
4; Reagent;5uL; CellTiter Glo (Promega).
5; Detector; 425V; Luminescence; Viewlux PerkinElmer.
NOTES (numbers refer to Sequence numbers above)
1. The cell-based screening methods employed in this study were like those previously published. Briefly, the corresponding myeloma cell lines were screened in 1,536-well plates with 500 cells, 5-uL per well for inhibition of cell viability (assessed by measuring ATP levels with CellTiterGlo).
2. NCATS MIPE 4.0 library of approved and investigational drugs were added using the Kalypsis pin tool. Wells treated with DMSO only for 100% viability and media only wells for 0% viability were used as controls.
3. The assay plates were covered and incubated for 48 hours in a 37C, 5% CO2 incubator with controlled humidity.
4. After 48 hours, CellTilter-GloTM luminescent substrate mix (Promega) reagent was added to the assay plate and plates we incubated for 5 min at room temperature.
5. Signal was measured as median relative luminescence units on a ViewLux (PerkinElmer) multiplate reader.
[1] Heske CM, Davis MI, Baumgart JT, Wilson K, Gormally MV, Chen L, Zhang X, Ceribelli M, Duveau DY, Guha R, Ferrer M, Arnaldez FI, Ji J, Tran HL, Zhang Y, Mendoza A, Helman LJ, Thomas CJ. Matrix Screen Identifies Synergistic Combination of PARP Inhibitors and Nicotinamide Phosphoribosyltransferase (NAMPT) Inhibitors in Ewing Sarcoma. Clin Cancer Res. 2017 Dec 1;23(23):7301-7311. doi: 10.1158/1078-0432.CCR-17-1121. Epub 2017 Sep 12. PMID: 28899971; PMCID: PMC6636827.
Potency is the fitted concentration of half-maximal effect.

Row | SMILES | viability (% of DMSO) | Potency
1 | CC(=Cc1csc(C)n1)[C@@H]1C[C@H]2O[C@@H]2CCC[C@H](C)[C@@H](O)[C@@H](C)C(=O)C(C)(C)[C@@H](O)CC(=O)O1 | 30.6% (inactive) | –
2 | COc1cccc2c1[C@]13CCN(CC4CC4)[C@H](C2)[C@]1(OC)CCC(=O)C3 | 107% (inactive) | –
3 | CC[C@@H]1[C@@H](C)O[C@@](O)([C@@H](C)[C@H](O)[C@H](C)[C@H]2OC(=O)C=CC=C[C@@H](C)[C@@H]([C@@H](C)[C@@H](O)[C@H](C)[C@@]3(O)C[C@H](O[C@H]4C[C@H](O)[C@H](O)[C@H](C)O4)[C@H](CC)[C@@H](C)O3)OC(=O)C=CC=C[C@@H]2C)C[C@H]1O[C@H]1C[C@H](O)[C@H](O)[C@H](C)O1 | – | 0.743 µM (active)
4 | CSCC[C@@H](NC(=O)[C@@H](Cc1ccccc1)NC(=O)CNC(=O)CNC(=O)[C@@H](N)Cc1ccc(O)cc1)C(=O)O | 121% (inactive) | –
5 | C[C@H]1CCCC=CC2C[C@H](O)C[C@@H]2[C@H](O)C=CC(=O)O1 (stereo not given in full) | 5.73% (inactive) | –
6 | c1cc2c(cc1[C@H]1OC[C@H]3[C@H]1CO[C@H]3c1ccc3c(c1)OCO3)OCO2 | 112% (inactive) | –
7 | CCOC(=O)c1c(C(C#N)=CN)c2ccc(Cl)c(Cl)c2n1C | 80.2% (inactive) | –
8 | COc1ccc(N(C(=O)Oc2c(C)cccc2C)c2ccnc(Nc3ccc(N4CCN(C)CC4)cc3)n2)c(OC)c1 | – | 4.18 µM (active)
9 | CN1[C@H]2CC(O)C[C@H]1[C@H]1O[C@H]12 (stereo not given in full) | – | 9.35 µM (active)
10 | CCN1CCN(C(=O)Cc2ccc(Nc3ncc(F)c(Nc4ccc(C(=O)Nc5ccccc5Cl)cc4)n3)cc2)CC1 | – | 1.32 µM (active)
11 | CC(C)(O)C=CC(=O)[C@](C)(O)[C@H]1[C@H](O)C[C@]2(C)[C@@H]3CC=C4[C@@H](C=C(O)C(=O)C4(C)C)[C@]3(C)C(=O)C[C@@]12C | – | 0.0166 µM (active)
12 | COc1ccc(C(=O)c2c(C)n(CCN3CCOCC3)c3cc(I)ccc23)cc1 | – | 16.6 µM (active)
13 | C#CC1(O)CCC2C3CCC4=CC(=O)CCC4(C)C3CCC21C (stereo not given) | 109% (inactive) | –
14 | CC1(N2CCC(n3c([C@@H]4CCCNC4)nc4ccccc43)CC2)CCCCCCC1 | – | 13.2 µM (active)
15 | CC(C)[C@]12O[C@@H]1[C@@H]1O[C@]13[C@]1(O[C@H]1C[C@@H]1C4=C(CC[C@@]13C)C(=O)OC4)[C@H]2O | 2.21% (inactive) | –
16 | C[C@H]([C@H](O)CCC(C)(C)O)[C@H]1CC[C@@]2(O)C3=CC(=O)[C@@H]4C[C@@H](O)[C@@H](O)C[C@]4(C)[C@@H]3CC[C@]12C | 99.4% (inactive) | –
17 | CC(=CCCC1=CCC(C2=CC(=O)OC2O)OC1O)CCC1=C(C)CCCC1(C)C (stereo not given) | 109% (inactive) | –
18 | NC1=NC(=O)N2CC12 (stereo not given) | – | 10.5 µM (active)
19 | CC(=O)OCC1=C(C(=O)O)N2C(=O)[C@@H](N)[C@@H]2SC1 | 147% (inactive) | –
20 | COc1ccc2c(c[n+](C)c3c4cc5c(cc4ccc23)OCO5)c1OC | – | 9.35 µM (active)

Row | SMILES | viability (% of DMSO) | Potency
21 | CCOC(=O)c1cncn1[C@H](C)c1ccccc1 | 81.7% (inactive) | –
22 | Clc1ccccc1C(c1ccccc1)(c1ccccc1)n1cccn1 | 134% (inactive) | –
23 | COC(=O)[C@@H](N)CCCN=C(N)N[N+](=O)[O-] | 99.7% (inactive) | –
24 | C=C[C@@H]1CN2CCC1C[C@@H]2[C@@H](O)c1ccnc2ccccc12 (stereo not given in full) | – | 23.5 µM (active)
25 | CO[C@H]1CCC(O[C@H]2C[C@H]([C@]3(C)CC[C@]4(C[C@H](O)[C@@H](C)[C@@H]([C@@H](C)C=C(C)C(=O)[C@H](C)C[C@H](C)C(=O)O)O4)O3)O[C@]3(O[C@@H]([C@H]4O[C@@](O)(CO)[C@H](C)C[C@H]4C)C[C@H]3C)[C@H]2C)O[C@H]1C (stereo not given in full) | – | 1.18 µM (active)
26 | C=CCON=C(C[C@H]1O[C@@H]2O[C@]3(C)CC[C@@H]4[C@H](C)CC[C@@H]([C@H]1C)[C@@]24OO3)[C@H]1O[C@@H]2O[C@]3(C)CC[C@H]4[C@H](C)CC[C@@H]([C@@H]1C)[C@@]24OO3 | – | 0.372 µM (active)
27 | C[C@@H]1O[C@@H](O[C@@H]2C=C3CC[C@@H]4[C@@H](CC[C@]5(C)[C@H](c6ccc(=O)oc6)CC[C@@]45O)[C@@]3(C)CC2)[C@H](O)[C@H](O)[C@H]1O | – | 0.0264 µM (active)
28 | Cc1c(N)nc([C@H](CC(N)=O)NC[C@@H](N)C(N)=O)nc1C(=O)N[C@H](C(=O)N[C@@H](C)[C@H](O)[C@@H](C)C(=O)N[C@@H](C(=O)NCCc1nc(-c2nc(C(=O)NCCC[S+](C)C)cs2)cs1)[C@@H](C)O)C(O[C@H]1O[C@H](CO)[C@H](O)[C@@H](O)[C@@H]1O[C@H]1O[C@H](CO)[C@@H](O)[C@H](OC(N)=O)[C@H]1O)c1cnc[nH]1 (stereo not given in full) | – | 0.469 µM (active)
29 | Oc1ccc2c3c1O[C@H]1c4[nH]c5c(c4C[C@@]4(O)[C@@H](C2)N(CC2CC2)CC[C@]314)C[C@@]1(O)[C@H]2Cc3ccc(O)c4c3[C@@]1(CCN2CC1CC1)[C@H]5O4 | 104% (inactive) | –
30 | Cc1c(C(=O)Nc2cccc(C(F)(F)F)c2)cc(-c2ccccc2)n1CCCN1CCOCC1 | – | 16.6 µM (active)
31 | CCNC(=O)C[C@@H]1N=C(c2ccc(Cl)cc2)c2cc(OC)ccc2-n2c(C)nnc21 | – | 0.418 µM (active)
32 | C[C@@H]1CC[C@@]2(OC1)O[C@H]1C[C@H]3[C@@H]4CC=C5C[C@@H](O[C@@H]6O[C@H](CO)[C@@H](O[C@@H]7O[C@@H](C)[C@H](O)[C@@H](O)[C@@H]7O)[C@H](O)[C@@H]6O[C@@H]6O[C@@H](C)[C@H](O)[C@@H](O)[C@@H]6O)CC[C@]5(C)[C@@H]4CC[C@]3(C)[C@@H]1[C@H]2C | – | 5.9 µM (active)
33 | COc1ccc2c(c1)CN(C)CC2c1ccc(Cl)c(Cl)c1 (stereo not given) | – | 23.5 µM (active)
34 | O=S(=O)(F)Cc1ccccc1 | – | 2.96 µM (active)
35 | CC[C@@H](C(N)=O)N1CCCC1=O | 144% (inactive) | –
36 | CC(C)N(CCNC(=O)CN1CCCC1=O)C(C)C | 103% (inactive) | –
37 | O=C1CCC[C@@H]2[C@H]3CCCN4CCC[C@@H](CN12)[C@@H]34 | 100% (inactive) | –
38 | O=C(N[C@@H](COc1ccc2[nH]c(=O)[nH]c2c1)c1ccccc1)c1cccn(Cc2ccc(F)c(F)c2)c1=O | – | 20.9 µM (active)
39 | O=C(O)CNC(=O)c1c(O)c2ccccc2n(Cc2ccccc2)c1=O | 134% (inactive) | –
40 | CCCC[N+]1(C)[C@H]2CC(OC(=O)[C@H](CO)c3ccccc3)C[C@H]1[C@H]1O[C@H]12 (stereo not given in full) | 101% (inactive) | –
